An excerpt weighted towards active compounds, which were near 5.3% of everything screened.
VACV mCherry inh: inhibitors of vaccinia virus infection (mCherry reporter signal); Vaccinia virus mCherry reporter infection, fluorescence; Potency, µM (highest dose often 36.5 µM), inactives show at the top dose activity change, negative = inhibition, actives largely listed as inhibitors; 310,000 tested, 0.63% active; calls by dose curve; tested in A549 cells; also: nearly all actives have a fitted effect of over 35% in size
FMDV inh: foot and mouth disease virus antiviral activity; 410,000 tested, 1.2% active; AID 1159524; FMDV antiviral cell-based qHTS; Potency, µM (series often up to 57.9 µM), without a hit: at the highest dose activity change, negative = inhibition, most hits filed as inhibitors; calls by dose curve; tested in HEK293T cells; also: read-out not given here; nearly all actives have a fitted effect of over 45% in size
HCV inh: inhibitors of hepatitis C virus infection; Huh7.5.1 HCVcc-Cre infection, luciferase reporter, 44 h; 340,000 tested, 3.4% active; Potency, µM (doses to about 41.8 µM), for the others: top-dose activity change, negative = inhibition, usual class: inhibitors; active = well fitted inhibition curve with a large enough effect; inconclusive = small, poorly fitted or top-dose-only effect, or another doubt; inactive = no such curve, though single readings can be large or run the other way
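Infectious HCV cell culture screen: compound-treated cells (1,000/well, pre-plated 4 h) are infected with HCVcc-Cre at roughly 0.5 moi and grown 44 h. Infection is quantified by luciferase signal after 15 min substrate incubation at room temperature.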
Marburg entry inh: Marburg virus entry inhibition; 300,000 tested, 1.8% active; AID 540276; Potency, µM (top dose mostly 37.8 µM), inactives show top-dose activity change, negative = inhibition, usual class: inhibitors; Marburg virus pseudotyped entry inhibition, cell reporter; calls by dose curve; tested in HEK293 cells
LASV entry inh: inhibitors of Lassa virus binding or cell entry. Lassa virus pseudotype entry inhibition, cell reporter. Potency, µM (titrated, usually from 37.9 µM), for the others: top-dose activity change, negative = inhibition, hits mostly inhibitors. 300,000 tested, 1.2% active; calls by dose curve; tested in HEK293 cells; also: nearly all actives have a fitted effect of over 50% in size
Vaccinia Venus: vaccinia inhibition (Venus reporter). 330,000 tested, 0.46% active. Vaccinia virus Venus reporter expression, fluorescence. Potency, µM (highest dose often 36.5 µM), for inactives: at the highest dose activity change, negative = inhibition, usual class: inhibitors. AID 720580; calls by dose curve; tested in A549 cells; also: nearly all actives have a fitted effect of over 30% in size
An asterisk follows results filed as active; i = inactive; ? = inconclusive; · = not tested or not shown; ! = not active in a repeat; [ ] = remark or other dose. % is scaled to controls: 0 for no effect and ±100 for the full control effect; potency is read from the fitted curve at half-maximal effect.

SMILES	VACV mCherry inh	FMDV inh	HCV inh	Marburg entry inh	LASV entry inh	Vaccinia Venus
Cc1cccc(CN2C(=O)N/C(=C/c3cc(C)n(-c4ccccn4)c3C)C2=O)c1	-2.8%	3.7%	1.78µM*	-26.1%	-20.3%	-26.3%
CC(C)=CCCC(C)CN1CCC(N2CCC(C(=O)N3CCOCC3)CC2)CC1 (configuration not stated)	·	-8.3%	0.891µM*	·	·	·
O=C(N/N=C/c1ccc(O)c(O)c1)c1ccc(CSc2cccc3cccnc23)cc1	-6.6%	-9.9%	15.8µM*	-5.3%	-11.1%	-8.7%
COC(=O)c1cc(NC(=O)c2ccc(-c3ccccc3)cc2)ccc1Cl	-18.4%	-15.0%	10µM*	?	?	-9.8%
CCCCC(=O)Nc1ccc(C(=O)c2ccccc2)cc1	-19.3%	21.7%	-13.8%	?	16.9%[46.1 µM]	-21.6%
CCN(CC)CCn1c(=N)n(CC(O)c2ccco2)c2ccccc21 (configuration not stated)	-2.7%	1.5%	-23.2%	?	?	-15.3%
COc1ccc(-n2c(C)cc(C(=O)COC(=O)Cn3cnc4ccccc43)c2C)cc1	?	-25.0%	-1.2%	-26.9%	9.8%	-29.9%
CN(C)c1ccc(/C=C/c2ccnc3ccccc23)c(F)c1	i	·	·	·	·	14.6%
CCN(CC)S(=O)(=O)c1ccc2c(c1)N(CC(=O)Nc1ccc(C)cc1C)C(=O)C1CCCN21 (configuration not stated)	-3.7%	0.3%	·	·	22.9%[46.1 µM]	-19.7%
O=C(CC[C@H]1O[C@@H](n2cnc3c(NC(=O)c4ccccc4)ncnc32)[C@H](O)[C@@H]1O)NCC1CCN(Cc2ccccc2)CC1	29.6%	-13.3%	·	·	·	1.2%
Cc1ccc(-n2ncc3c(SCc4ccccn4)ncnc32)c(C)c1	5.01µM*	?	?	?	0.562µM*	5.1%
CCOc1ccc(/C=C/c2ccnc3ccccc23)cc1OCC	-16.6%	·	·	·	·	-14.3%
COc1cc2c(NC3CCN(C)CC3)nc(N3CCCN(C)CC3)nc2cc1OCCCN1CCCCC1	3.98µM*	·	·	·	·	3.55µM*
COc1ccccc1CC(=O)Nc1ccc2c(c1)OC1(CCCC1)O2	?	35.1%	12.6µM*	?	-22.5%[46.1 µM]	-16.3%
C(=Nc1ccc(/C=C/c2ccnc3ccccc23)cc1)c1ccco1	-18.2%	·	·	·	·	-16.3%
CN1/C(=C\C(=O)COC(=O)c2ccco2)C(C)(C)c2ccccc21	·	?	-6.8%	·	·	·
COc1ccc(N2CCn3c2nc2c3c(=O)n(CCc3ccccc3)c(=O)n2C)c(OC)c1	·	·	·	1.9%	·	·
Cc1ccc2cc(C=C(C#N)C#N)c(Cl)nc2c1	-19.2%	31.6µM*	?	-1.0%	1.3%	23.6%
COc1ccc(N2C(=O)c3ccccc3NC(=O)C2C(=O)NCC(C)C)cc1 (configuration not stated)	?	-9.9%	·	·	·	4.2%
O=C(c1ccco1)N(Cc1cccs1)c1ccc(F)cc1	-1.0%	-19.3%	·	-14.4%[46.1 µM]	14.2%[46.1 µM]	-8.3%
Cc1ccc(C(=O)NCCc2cccs2)cc1	·	-70.5%	-20.9%	1.83µM*	?	·
Cc1cccc(C(=O)NCC(=O)OCC(=O)c2cc(C)n(CC3CCCO3)c2C)c1 (configuration not stated)	-10.7%	3.5%	2.2%	-1.5%[46.1 µM]	?	-4.8%
CN(c1ccc(OCCOc2ccccc2Cl)cc1)S(=O)(=O)c1ccccc1	-28.3%	-18.0%	?	?	?	-23.4%
COc1cc(/C=C/c2nc3ccccc3nc2/C=C/c2cc(OC)c(OC)c(OC)c2)cc(OC)c1OC	21.1%	·	·	·	·	-18.3%
CCC1Sc2ccc(S(=O)(=O)Nc3ccc(OC)c(OC)c3)cc2NC1=O (configuration not stated)	-10.6%	-21.2%	10µM*	?	?	-10.6%
COc1ccc(C2c3ccsc3CCN2C(=O)NC(C)(C)C)cc1 (configuration not stated)	·	-16.2%	22.4µM*	·	·	·

Source: PubChem
